High-throughput results deposited in PubChem BioAssay by several laboratories.
Compounds with a hit are over-represented: about 5% of the library has one in this group of screens.
SENP8 block-1 = inhibitors of human SENP8 protease; AID 2540; 1.2% of 330,000 active; purified SENP8, Z-RLRGG-aminoluciferin cleavage, luminescence; Q96LD8; inhibition, % at 10 µM; in the data active = inhibition above about 50%
Target sequence (Q96LD8 whole entry, looked up): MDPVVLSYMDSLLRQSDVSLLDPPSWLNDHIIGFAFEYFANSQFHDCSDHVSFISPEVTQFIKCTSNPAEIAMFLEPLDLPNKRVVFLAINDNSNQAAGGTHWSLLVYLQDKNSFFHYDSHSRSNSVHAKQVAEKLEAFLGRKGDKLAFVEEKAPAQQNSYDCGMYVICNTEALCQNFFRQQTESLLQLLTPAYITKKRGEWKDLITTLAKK
AHR activator = human AHR activation. 2.5% of 320,000 active. AID 2796. activation, % at 5 µM. P35869. AHR-responsive luciferase reporter cells, luminescence; in the data active = activation above about 47%
SENP6 inh = inhibitors of human SENP6 protease. Q9GZR1. Recombinant SENP6 catalytic domain, aminoluciferin luminescence. inhibition, % at 10 µM. 1.8% of 330,000 active;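 active = inhibition above about 50% at the single tested dose, limit read from the data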
SENP8 block-2 = SENP8 (human) protease inhibition; recombinant SENP8, Nedd8 substrate fluorescence; inhibition, % at 20 µM; 0.64% of 360,000 active; AID 602440; in the data active = inhibition mostly above about 40%, no sharp cut-off; inactive = mostly below about 27%
EBI2 block = antagonists of human EBI2 receptor. inhibition, % at 5 µM. 0.81% of 360,000 active. EBI2 beta-arrestin recruitment, luminescence, 7a,25-OHC stimulated. P32249. AID 651636; in the data active = inhibition above about 38%;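 also: enzyme fragment complementation signal reports receptor beta-arrestin coupling in cells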
Target sequence (P32249 whole entry, looked up, the tested form may be a part): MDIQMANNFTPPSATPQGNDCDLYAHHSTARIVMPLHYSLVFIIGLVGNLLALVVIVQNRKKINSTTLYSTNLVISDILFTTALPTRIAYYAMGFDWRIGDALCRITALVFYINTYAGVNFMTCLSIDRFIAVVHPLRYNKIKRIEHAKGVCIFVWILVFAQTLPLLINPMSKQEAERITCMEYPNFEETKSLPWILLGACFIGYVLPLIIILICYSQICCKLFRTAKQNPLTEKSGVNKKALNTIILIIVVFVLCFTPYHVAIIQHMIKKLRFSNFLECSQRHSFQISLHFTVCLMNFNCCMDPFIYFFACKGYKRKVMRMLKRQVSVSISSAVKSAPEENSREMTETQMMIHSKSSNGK
SENP7 block = inhibitors of human SENP7 protease. Q9BQF6. recombinant SENP7, Z-RLRGG-aminoluciferin luminescence, 40 min. inhibition, % at 5 µM. 1.5% of 330,000 active. AID 434973;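 active = inhibition above about 50% at the single test dose, limit read from the data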
Hits are given with their value; - = inactive; . = no result shown.

SMILES | SENP8 block-1 | AHR activator | SENP6 inh | SENP8 block-2 | EBI2 block | SENP7 block
N#C/C(=N\Nc1cccc(C(F)(F)F)c1)C(=O)c1ccsc1 | 64.1 | - | 88.3 | - | - | -
COc1ccccc1OCCn1cc(/C=N/n2cnnc2)c2ccccc21 | - | 49 | - | - | - | -
CCCOc1c(Br)cc(C(=O)NCC)cc1OC | - | 79 | - | - | - | -
Cc1nn2cc(-c3cccc(Cl)c3)cnc2c1Cl | - | - | - | - | - | 71
C=CCNc1nc(-c2ccc3c(c2)OCCO3)cs1 | 82 | - | 90 | - | - | 66
CC(C)(C)NC(=O)NC(=O)Cn1ccsc1=N | - | - | - | - | - | -
COc1ccc(-n2c(C)c([N+](=O)[O-])c3ccc(O)c(CN(C)C)c32)cc1 | - | - | - | 42 | - | -
Nc1nc(-c2ccc(Br)cc2)cs1 | - | - | - | - | - | -
CSc1nsc(SC)c1C(=O)Nc1ccc(Cl)cc1 | - | 58 | - | - | - | -
COCCNC(=O)CSc1nc2scc(-c3ccccc3)c2c(=O)[nH]1 | - | - | - | - | - | -
CC(C)(C)c1ccc(S(=O)(=O)/N=C2\C=C(NS(=O)(=O)c3ccccc3)C(=O)c3ccccc32)cc1 | - | 54 | - | 51 | - | -
Nc1ccc(CNC(=O)OCC2c3ccccc3-c3ccccc32)cc1 | - | 55 | - | - | - | -
CC(C)(C)OC(=O)N1CCCN(C(c2ccnc3ccccc23)c2nnnn2-c2ccc3c(c2)OCCO3)CC1 (stereo unspecified) | . | . | . | - | - | .
Cc1cc(C)cc(Cn2c3ccc(NC(=O)NCCc4cccs4)cc3c(=O)n2C)c1 | . | . | . | - | - | .
O=C(NNc1c2ccccc2nc2ccccc12)c1ccc(O)cc1O | - | - | - | - | - | -
CCCCNC(=O)C1c2ccccc2OCC(=O)N1CCCN1CCOCC1 (stereo unspecified) | . | . | . | - | - | .
CC(=O)Oc1ccc(C(=O)Nc2ccc(C3(C#N)CCCC3)cc2)cc1 | - | 60 | - | - | - | -
CCCCCCCCCCCC1=C(O)C(=O)C=C(O)C1=O | . | - | . | 45.9 | - | .
Cc1cc(NC(=O)Nc2cccc(C)c2C)no1 | - | 52 | - | - | - | -
COc1ccc(C(=O)Nc2nnc(-c3ccccc3)s2)cc1 | - | . | - | - | - | -
O=C(Nc1ccccc1-c1ccccc1)c1cccc([N+](=O)[O-])c1 | - | 56.0 | - | - | - | -
O=C(N/N=C/c1ccc2c(c1)OCO2)C(=O)Nc1ccccc1Cl | - | . | - | - | - | -
O=C1NC(=O)C(=Cc2ccccc2)N1 | . | . | . | - | - | .
COC(=O)c1ccc(/C=N/Nc2nc(-c3ccccc3)cs2)cc1 | - | 50 | - | - | - | -
Clc1ccc2oc(SCc3cccnc3)nc2c1 | - | - | - | - | - | -
SMILES | SENP8 block-1 | AHR activator | SENP6 inh | SENP8 block-2 | EBI2 block | SENP7 block
NNC(=S)Nc1ccc(S(=O)(=O)N2CCOCC2)cc1 | - | - | - | - | - | -
O=[N+]([O-])c1c(Nc2ccc(O)cc2)cc(Cl)c2nonc12 | - | - | - | - | 94 | -
Cn1cc(C(=O)N/N=C/c2ccc3c(c2)OCO3)c2ccccc21 | - | - | - | - | - | -
C[C@H]1CN([C@@H](C)CO)C(=O)Cc2cc(NS(=O)(=O)c3cccs3)ccc2O[C@H]1CN(C)S(=O)(=O)c1cn(C)cn1 | - | - | - | - | - | -
COc1ccc(-c2sc3ccc(OC)cc3c2-c2ccc(O)cc2)cc1 | - | 65 | - | - | - | -
Oc1ccc(C2Nc3cccc4cccc(c34)N2)c(O)c1 | - | - | - | 45 | - | -
COc1cc(CN2C(=O)C(CCc3ccccc3)ON=C2c2cnccn2)cc(OC)c1 (stereo unspecified) | . | . | . | - | - | .
COc1ccc2c3n(nc2c1)CCN=C3c1cc(Cl)c(N)c(Cl)c1 | - | 61.3 | - | - | - | -
O=C1c2cccc3cccc(c23)C(=O)N1c1nccs1 | - | - | - | - | - | -
O=C(Nc1nc(COc2ccccc2)cs1)C12CC3CC(CC(C3)C1)C2 | - | - | - | - | - | -
O=C(CCS(=O)(=O)c1cccs1)Nc1ccc(C(=O)NC2CCCC2)cc1 | - | - | - | - | - | -
CCCCCC(=O)Nc1nc(C)c(-c2csc(Nc3ccccc3OCC)n2)s1 | - | 67.1 | - | - | - | -
Cc1ccc(-c2[nH]nc(N)c2N=Nc2ccccc2C)cc1 | - | 62 | - | - | - | -
Cc1ccc(C(=O)Nc2nccc(-c3cccs3)n2)cc1 | - | 71 | - | - | - | -
Cc1cccc(C)c1NC(=O)c1cnn(-c2ccccc2)c1C | - | - | - | - | - | -
O=C1Nc2ccccc2/C1=C/C(=O)c1cccs1 | - | 118 | - | - | 43 | -
COc1ccc(S(=O)(=O)N2CCN(C(=O)c3ccccc3Cc3ccccc3)CC2)cc1OC | . | . | . | - | - | .
O=C(Nc1ccc2nc3n(c(=O)c2c1)CCCCC3)C(=O)N1CCN(c2ccccc2F)CC1 | - | - | - | - | - | -
CCc1nnc(NC(=O)C(c2ccccc2)c2ccccc2)s1 | - | - | - | - | - | -
C=CCn1c(O)c(N=NC(=S)Nc2cccc(OC)c2)c2ccccc21 | - | 61.4 | - | - | - | -
CC(=O)Nc1cc([N+](=O)[O-])ccc1N1CCOCC1 | - | - | - | - | - | -
CCc1ccc(NC(=O)CCn2c(=O)c3cccn3c3ccccc32)cc1 | - | 50 | - | - | - | -
O=C(Nc1nc2c(s1)CCCC2)c1cccnc1 | - | - | - | - | - | -
Cn1cc(C(=O)N/N=C/c2cccs2)c2ccccc21 | - | 109 | - | - | - | -
O=C1Nc2ccccc2O/C1=C\c1ccccc1 | - | 61 | - | - | - | -
SMILES | SENP8 block-1 | AHR activator | SENP6 inh | SENP8 block-2 | EBI2 block | SENP7 block
O=C1Nc2cc(Cl)c(Cl)cc2N(O)N1c1ccc(Cl)c(Cl)c1 | - | 57 | - | - | - | -
Clc1ccc2[nH]c3c(c2c1)CCc1cn[nH]c1-3 | - | 96 | - | - | - | -
Cc1ccc(S(=O)(=O)Nc2ccccc2C(C(=O)OC(C)(C)C)C(=O)OC(C)(C)C)cc1 | . | . | . | - | - | .
Cc1sc2c(c1C)C(=O)NC(c1cccc(O)c1)N2 (stereo unspecified) | - | 55 | - | . | . | -
Clc1ccc(-c2nnc3sc(-c4ccc(Br)o4)nn23)cc1 | - | 61 | - | - | - | -
Cn1c(=O)c(-c2ccccc2)nc2ccccc21 | - | 54.7 | - | - | - | -
CCCCS(=O)(=O)/C=C\C=C/S(=O)(=O)CCCC | - | - | - | - | 51 | -
COc1ccc(OC)c(CN2CCN(C(=O)CCC(=O)c3cccs3)CC2)c1 | - | - | - | - | - | -
Oc1ccccc1-n1nc2ccc3nonc3c2n1 | - | 76 | - | - | - | -
Cc1nnc(N2C(=O)c3cccc4cccc(c34)C2=O)s1 | - | 68 | - | - | - | -
